# In PubChem BioAssay AID2314 (National Center for Advancing Translational Sciences (NCATS), 2010):
# Screen size: about 300,000 compounds; about 37,000 (12%) were called active. For the sample, actives were picked, then their nearest neighbours and some compounds at random. Unmarked numbers belong to inactive results. Cut-off read from the data, not from the text of the source: active = max response mostly above about 13% (no sharp cut-off); inactive = mostly below about 14%.
# Assay: Cycloheximide Counterscreen for Small Molecule Inhibitors of Shiga Toxin; note: read at 38.3 µM for the half of the compounds with a filed dose; 0% is about no effect
# Conditions: cell reporter, cycloheximide protein synthesis inhibition counterscreen; hits give high values
row,Structure (SMILES),max response
1,O=C(c1cccs1)N(Cc1cc2ccccc2[nH]c1=O)CC1CCCO1 (configuration not stated),-1.8%
2,O=C(CNCc1ccc(F)cc1)Nc1ccccc1-c1ccccc1,-4.19%
3,CC(=O)c1cccc(NC(=S)N2CCN(S(C)(=O)=O)CC2)c1,3.24%
4,COc1ccc(N2CCN(S(=O)(=O)c3cc(Br)cnc3N)CC2)cc1,-1.92%
5,COc1ccc(C(=O)Nc2ccccc2C(=O)N/N=C/c2ccc(O)c(OC)c2)cc1,-7.9%
6,COc1ccc(N/N=C2/CCCCC2=O)cc1,29.4%
7,O=C(NC(=S)Nc1ccc(Cl)c(C(=O)O)c1)c1cncc(Br)c1,1.31%
8,CC(=O)c1c(C)[nH]c(C(=O)OCC(=O)NCCC(C)C)c1C,-1.49%
9,Cc1ccc(NC(=O)Nc2nnc(-c3ccncc3)s2)cc1,-1.9%
10,O=C(OCc1ccc([N+](=O)[O-])cc1)c1ccccn1,-3.03%
11,Cc1cccn2c(=O)c3cc(C(=O)NCCN4CCOCC4)c(=N)n(Cc4cccnc4)c3nc12,-3.88%
12,CN(C)S(=O)(=O)N1CCC(Oc2cccc(C(=O)NCCCC3CCCC3)c2)CC1,52.4% (active)
13,Cn1cc[n+](C)c1COc1ccc(C=O)cc1,1.36%
14,COc1ccc(C(=O)Nc2ccc3nc(N4CCCCC4)cc(C)c3c2)cc1OC,-1.84%
15,O=c1[nH]c(CN2CCOCC2)nc2scc(-c3ccccc3)c12,9.91%
16,Cc1cc2nc(C)n(CCCNC(=O)Nc3ccccc3)c2cc1C,-3.47%
17,COc1ccc2nc(Nc3nc(-c4ccncc4)cs3)sc2c1,21.5%
18,COc1ccc(-c2onc(C)c2-c2ccc3c(c2)OCCO3)c(O)c1,-1.9%
19,Cc1ccnc(NS(=O)(=O)c2ccc(NC(=O)c3oc4ccccc4c3C)cc2)n1,1.07%
20,Cc1ccccc1CSc1nnc(-c2ccccc2)c(=O)[nH]1,18.4%
21,O=c1c2ccccc2c(-c2ccc(Br)cc2)nn1Cc1ccccc1,-1.69%
22,COc1cccc(NC(=O)c2nn(-c3ccc(OC)cc3OC)c(=O)c3ccccc23)c1,-9.73%
23,CCc1ccc(/C=C2\SC(N3CCOCC3)=NC2=O)cc1,17.2%
24,Cc1cc2c(cc1C)N(C(=O)CN1C(=O)c3ccccc3C1=O)C(C)(C)c1ssc(=S)c1-2,-0.934%

row,Structure (SMILES),max response
1,CC(=O)N1CCC(N(C(=O)Nc2ccc(Cl)cc2)C(C)C)CC1,9.65% (active)
2,O=C(Nc1nnc(SCc2ccccc2Cl)s1)c1cccc([N+](=O)[O-])c1,-4.31%
3,O=c1c2ccccc2nc(N/N=C/c2ccccc2)n1O,11.3%
4,O=C(Nc1nnc(SCc2ccc(Cl)cc2Cl)s1)C1COc2ccccc2O1 (configuration not stated),-3.01%
5,Cc1nnc(SCC(=O)Nc2cccc(N)c2)n1-c1ccccc1,-3.71%
6,Fc1ccc2nc(N3CCCCC3)sc2c1,29.6% (active)
7,O=C(N/N=C/c1cc2c(cc1Br)OCO2)C1COc2ccccc2O1 (configuration not stated),52.6% (active)
8,O=C(Nc1cccnc1)c1noc2c1CCCCC2,32.5% (active)
9,COc1cc(C(=O)NN(CCC#N)C2=NS(=O)(=O)c3ccccc32)cc(OC)c1OC,-4.44%
10,CCc1ccc(-c2cc3c(=O)n(CC(=O)NCCCN4CCN(Cc5ccccc5)CC4)nc(C)n3n2)cc1,-1.84%
11,COc1ccc(CN(C)C(=O)Cc2ccsc2)c(OC)c1OC,-2.85%
12,O=C(O)c1c(NC(=O)N2CCCC2)sc2c1CCCC2,25.7% (active)
13,Cc1ccc(NC(=O)Cn2c(=O)n(CCC(=O)NC3CCN(Cc4ccccc4)CC3)c(=O)c3ccccc32)cc1,-1.8%
14,O=C(O)c1ccccc1-c1ccccc1C(=O)Nc1nccs1,-6.56%
15,COc1cc(-c2n[nH]c(=S)n2Cc2ccccc2)cc(OC)c1OC,-3.31%
16,CC1CCCCN1C(=O)CCS(=O)(=O)Cc1ccccc1 (configuration not stated),-0.307%
17,COc1cc(SC)ccc1C(=O)Nc1cc(C)ccn1,40.1% (active)
18,COc1ccc(-n2cnc3cc(NCc4ccco4)ccc32)cc1,20.3%
19,CCOc1ccc(-c2noc(CCC(=O)NC3CCCC3)n2)cc1OC,-5.32%
20,S=C(NCCC1=CCCCC1)Nc1ccccc1,39.2% (active)
21,COC(=O)c1ccc(N2CCOCC2)c(NC(=O)c2ccc3c(c2)OCCO3)c1,0.234%
22,COC(=O)[C@]1(S(=O)(=O)c2ccccc2)C[C@@H]2ON=C(c3ccc(OC)cc3)[C@@H]2C1,12.7%
23,COc1cccc(Nc2nc(N)c([N+](=O)[O-])c(NCc3ccco3)n2)c1,19.4% (active)
